Only some compounds are listed: those with a hit (about 0.67% of all), similar ones and a draw of the others.
TcdB GH inh: blocks C. difficile toxin B glycohydrolase activity; P18177; TcdB glycohydrolase enzymatic assay, plate reader; inhibition, % at 9.99 µM; 350,000 compounds, 0.24% hits; AID 652162; in the data active means inhibition above about 10%
RN4220 kill: S. aureus RN4220 growth inhibition; inhibition, % (concentration not given with the values); OD600, 16 h; 330,000 compounds, 0.33% hits; in the data active means inhibition above about 85%;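 further: plate controls were untreated cells for no effect and reference antibiotic for full effect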
ugtP null kill: compounds lethal to S. aureus RN4220 ugtP deletion mutant; 330,000 compounds, 0.54% hits; OD600 growth, 16 h; growth inhibition, % (concentration not given with the values); AID 1259309; in the data active means growth inhibition above about 68%;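 further: plate controls were untreated wells for no effect and antibiotic for full effect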
Vc quorum ag: induces V. cholerae light production without autoinducers. V. cholerae BH1578 lux reporter, luminescence, 6 h. activation, % at 18.7 µM. 350,000 compounds, 0.16% hits. AID 588436; in the data active means activation mostly above about 9.7%, no sharp cut-off
The depositor's hits bear a star; i = inactive; · = no result given.

SMILES	TcdB GH inh	RN4220 kill	ugtP null kill	Vc quorum ag
CC(=O)c1c(C)[nH]c(C(=O)Nc2nc(-c3ccc(Cl)cc3)cs2)c1C	·	71	90*	2
CCC(=NNc1ccccc1[N+](=O)[O-])c1ccc(O)cc1	·	-11	0	·
COC(=O)C1=C(c2cc3ccccc3s2)CC2CCC1N2C(=O)NCc1cccc2ccccc12 (stereo not given)	·	-9	6	·
Cc1cc(C=C2SC(=S)NC2=O)c(C)[nH]1	·	13	0	·
O=C(/C=C/c1ccc2c(c1)OCO2)c1c(O)n(CCC2=CCCCC2)c(=O)[nH]c1=O	1	100*	100*	0
N=c1c2c(-c3ccccc3)c(-c3ccccc3)n(Cc3ccco3)c2ncn1CCO	2	0	85*	1
C[n+]1c(-c2ccccc2)cc(CCCCc2cc(-c3ccccc3)[n+](C)c(-c3ccccc3)c2)cc1-c1ccccc1	1	93*	77	0
NC1=NC[C@H](Cc2ccc(O)cc2)N1CCCCC1CCCCC1	3	100*	100*	-11
FC(F)Sc1ccc(NC(=S)NCc2ccccc2)cc1	1	-7	-4	0
COC(=O)C1CN(C#N)N(c2ccc(Cl)cc2)C12c1ccccc1-c1ccccc12 (stereo not given)	0	90*	96*	i
Cc1ccc(C=C2C(Cl)=C(Cl)C(Cl)=C2Cl)cc1	·	97*	100*	·
C/C=C/c1ccc(O)c(OC)c1	-8	0	-4	0
O=c1[nH][nH]c(=O)c2c1[nH]c(=S)n2Cc1ccccc1	12*	2	-4	i
CCOC(=O)C=CC(=O)OCC(=O)Nc1ccc(Cl)cn1	·	10	13	·
CC(=NNC(=O)C1CC1)c1ccc(Cl)cc1	·	1	-1	·
Cc1cc(C)c2[nH]c(O)c(N=Nc3ccc(C(=O)O)cc3)c2c1	-1	90*	85*	0
O=C(C[C@@H]1CC[C@@H]2[C@H](COC[C@@H](O)CN2C(=O)Nc2ccc(Cl)c(Cl)c2)O1)NCc1ccccc1	0	·	·	·
COc1cc(/C=N/n2c(-c3ccccc3)n[nH]c2=S)ccc1O	18*	·	·	i
O=C1/C(=C\c2ccc(O)c(O)c2)SC(=S)N1Cc1ccccc1	0	76	99*	i
CCN1C(=O)/C(=C/C=C2/Sc3ccccc3N2CCO)SC1=S	0	3	19	236*
CNCC(CC1CCCCC1)NCC(Cc1ccccc1)NCCC12CC3CC(CC(C3)C1)C2 (stereo not given)	·	100*	101*	·
CCCCCc1ccc(OCCCC[n+]2ccc(C)cc2)c(CCCCC)c1	4	99*	100*	0
CCc1ccc(-c2csc(-c3c[nH]c4ccccc34)n2)cc1	·	-2	85*	-4
Cc1ccc(CNC(=O)Nc2cccc(C)c2)cc1	11*	-2	12	0
CCn1cc(C(=O)O)c(=O)c2cc(F)c(N3CCN(S(=O)(=O)c4ccc(NC(=O)OC)cc4)CC3)cc21	0	97*	100*	0
SMILES	TcdB GH inh	RN4220 kill	ugtP null kill	Vc quorum ag
CC1(C)S[C@@H]2[C@H](NC(=O)[C@H](N)c3ccccc3)C(=O)N2[C@H]1C(=O)OC1OC(=O)c2ccccc21 (stereo not given in full)	0	·	·	-1
O=C(NC(NC(=S)Nc1ccc(Cl)cc1Cl)C(Cl)(Cl)Cl)c1cccc([N+](=O)[O-])c1 (stereo not given)	·	87*	73	i
CCN(CC)c1ccc(C=c2sc3nnc(-c4ccccc4C)n3c2=O)cc1	·	-13	2	·
CCOC(=O)C1=C(C)OC(N)=C(C#N)C12C(=O)N(C)c1ccccc12 (stereo not given)	·	91*	74	-1
Cc1cccc2nc(COc3ccc(-c4ccccc4)cc3)cn12	·	10	3	·
Cc1ccc(CON=CC2=C(Cl)c3ccccc3CC2)cc1	·	-6	95*	·
Cc1ccc(-c2c[n+](CC(=O)OCc3ccccc3)c3n2CCC3)cc1	-1	4	8	i
COc1ccc(/C=C/c2nc3ccccc3n2C)cc1	13*	17	1	0
Cc1ccc(CN2CC(=O)N3C4c5ccccc5OCC4C(c4ccccc4)[C@]3(C)C2=O)cc1 (stereo not given in full)	·	-3	-11	·
CCCOc1ccc(CCC(=O)NN=Cc2ccncc2)cc1	·	-2	3	·
O=[N+]([O-])c1cnc(Sc2ccncn2)c([N+](=O)[O-])c1	0	·	·	1
COC(=O)c1ccc(Cn2cc(C(F)(F)F)ccc2=O)cc1	-1	-1	1	0
CCCCCc1ccc(OCCCC[n+]2ccccc2)c(CCCCC)c1	·	101*	93	-1
COc1ccc(NC(=O)c2cc3c(CO)cnc(C)c3oc2=Nc2cccc(C)c2)c(OC)c1	1	5	-3	20*
Cc1[nH]ccc2c1[nH]c1cc(=O)ccc12	10*	·	·	-1
Cc1ccccc1N/N=C/c1ccc(C#N)cc1	-6	·	·	60*
Cc1ccc(S(=O)(=O)c2c(CO)c(-c3ccccc3)nn2C)cc1	1	5	8	-1
CCN(c1ccccc1)c1nc(=O)c2cccnc2s1	0	4	12	-1
CCCCC(=O)NN=C(C)c1cccc(NC(=O)C2CC2)c1	·	-7	-1	·
Cc1cc(NN=Cc2ccccc2O)nc(-c2ccccc2O)n1	·	-2	-15	·
CCC(C)C(NC(=O)Nc1ccc(C(C)=O)cc1)C(=O)OC (stereo not given)	·	3	8	·
CCCCOc1ccc2c(c1)C(=O)c1cc(O)ccc1-2	5	20	92*	i
O=S1(=O)C=C(Sc2nnc(-c3ccccc3)o2)c2ccccc21	·	93*	91*	-8
CC(C)OC(=O)c1cccc(C(=O)O)n1	12*	3	6	i
CC(=O)/C(N=Nc1cc2c(cc1[N+](=O)[O-])OCCO2)=C(\C)O	1	1	-4	i
SMILES	TcdB GH inh	RN4220 kill	ugtP null kill	Vc quorum ag
CCCCOC(=O)Nc1sc2c(c1C(=O)OC)CCC2	·	7	92*	-5
S=C(NN=Cc1ccccc1Cl)Nc1cccc(Cl)c1Cl	·	-8	99*	·
Cc1c(C=NN=C2CCC3C4CCc5cc(O)ccc5C4CCC23C)cnn1C (stereo not given)	·	-5	0	·
CC1CCCCCCCCC(=O)OCCN(C(=O)OC(C)(C)C)C(C)CCCCCCCCC(=O)OCCN(C(=O)OC(C)(C)C)C(C)CCCCCCCCC(=O)OCCN(C(=O)OC(C)(C)C)C(C)CCCCCCCCC(=O)OCCN1C(=O)OC(C)(C)C (stereo not given)	·	10	0	·
CCCN(CCC)c1nc(-c2ccccn2)nc2ccccc12	1	99*	100*	1
CC(=NNC(=O)C(N)=O)c1ccc2c(c1)OCCO2	·	0	-10	·
CCCCCCCCCCn1ccc(=N)cc1	0	100*	101*	-1
CCn1nc(-c2ccccc2)nc2c(=O)n(C)c(=O)nc1-2	·	95*	100*	i
Cc1ccc(C)c(NC(=S)NN=C2CCCCc3ccccc32)c1	·	4	58	·
CC(NC(=O)c1nc[nH]c1C(=O)NC(CCCCN)C(=O)OC(C)(C)C)C(=O)OC(C)(C)C (stereo not given)	·	3	4	·
CCC(C)Sc1cc(-c2nc3cc(C)ccn3c2NC2CCCCC2)ccc1OC (stereo not given)	-5	0	4	0
COc1ccc(N2Cc3ccc(OC)c(OC)c3C2=O)cc1	1	1	3	i
COC(=O)c1ccccc1NC(=O)N1c2ccccc2Sc2ccccc21	·	-8	94*	0
CC(C)(C)C1COC(=O)C(Cc2ccc(F)cc2)CC=CCC(CC(=O)NC(CO)Cc2ccccc2)C(=O)N1 (stereo not given)	·	3	-6	·
O=C(Nc1ccccc1)Nc1cc(Cl)cc(Cl)c1	·	·	·	i

High-throughput results deposited in PubChem BioAssay by several laboratories.
